Each structure is given as a SMILES string. This is part of a sample that, as a whole, favours compounds with a hit. Of some 83,000 tested, about 20% had one in any assay.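 A percent growth of 40 corresponds to 60% growth inhibition; 0 means no net growth; -100 means all cells died. Active threshold: below 10.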 Values without a mark were called inactive. Active and inactive are the calls of the source.

What all share (experiment): NCI-60 one-dose screen, 48 h (100 = growth as untreated, 0 = no growth, -100 = all killed)
What all share (conditions): 10 µM unless noted

In assay [1] the test system is SK-MEL-2 melanoma.
For assay [2], the system named is EKVX NSCLC.
Assay [3] relates to SN12C renal.
In assay [4] the test system is UO-31 renal.
Assay [5] has as its system TK-10 renal.
Assay [6] relates to ACHN renal.
Assay [7] relates to CAKI-1 renal.
Assay [8] relates to A498 renal.
Assay [9] deals with SR leukemia.
The test system of assay [10] is RPMI-8226 leukemia.
Assay [11] deals with OVCAR-8 ovarian.
The subject of assay [12] is OVCAR-5 ovarian.
The subject of assay [13] is OVCAR-4 ovarian.
Assay [14] has as its system SK-OV-3 ovarian.
In assay [15] the test system is IGROV1 ovarian.
Assay [16] has as its system OVCAR-3 ovarian.
The test system of assay [17] is NCI/ADR-RES ovarian.
Assay [18] has as its system HS 578T breast.
For assay [19], the system named is MOLT-4 leukemia.

`Cc1c(O)cc(-c2cnc(N/N=C\c3ccc(Cl)cc3)s2)c(O)c1C`: the growth in [1] was 101%; in assay [2], 64.3%; in assay [3], 87.5%; in [4], 75.5%; in [5], 120%; in assay [6] it was 100%. Moreover, the growth is 92% in assay [7]; 103% in assay [8]; 58.3% in assay [9]; 41.5% in [10]; 60.7% in assay [11]; 102% in assay [12]. Besides, the growth is 61.7% in assay [13]; 104% in assay [14]; 83.5% in [15]; 90.3% in [16]; 80.5% in assay [17].
Consider `CCN(CC)CCN1C(=O)c2c(c(C)c3c(oc4cc(O)ccc43)c2C)C1=O`, for which the growth in assay [1] was 108%; in assay [2], 103%; in assay [3], 86.9%; in assay [4], 69.2%; in assay [5] it was -92.3% (active); in assay [6] it was 49.5%. Moreover, the growth in [7] was -92.5% (active); in [8] it was 101%; in assay [9] it was -25.3% (active); in assay [10], -36.3% (active); in assay [11] it was -62.6% (active); in assay [12], -38.5% (active). Besides, the growth in assay [14] was 108%; in [15], 91.9%; in assay [16] it was -88% (active); in assay [18], 87.7%; in [17], 78%.
Consider `Cn1cc(-c2csc(-c3ccccc3)n2)c2cccnc21`, for which the growth is -48.2% [100 µM] (active) in assay [1]; 4.11% [100 µM] (active) in assay [2]; -58.2% [100 µM] (active) in assay [3]; -28.7% [100 µM] (active) in [4]; -45.7% [100 µM] (active) in assay [5]; 0.882% [100 µM] (active) in assay [6]. In addition, the growth in assay [7] was -32.4% [100 µM] (active); in assay [8] it was -82.4% [100 µM] (active); in assay [19] it was -8.37% [100 µM] (active); in [9] it was 0.511% [100 µM] (active); in [11], 2.29% [100 µM] (active); in [13] it was -19.4% [100 µM] (active). For the same compound, the growth in assay [14] is -30.1% [100 µM] (active); in assay [15], -20.7% [100 µM] (active); in assay [16], -31.8% [100 µM] (active); in assay [18], 20.8% [100 µM]; in assay [17], -27.8% [100 µM] (active).
In the case of `C=C1C(=O)O[C@H]2[C@H]1CC/C(COC(=O)C(=O)c1c[nH]c3ccc(OC)cc13)=C\CC[C@@]1(C)O[C@@H]21`, the growth in assay [1] is -60.9% (active); in assay [2], -4.43% (active); in assay [3], -48.5% (active); in [4] it was -96.3% (active); in assay [5], -56.7% (active); in assay [6], -67.1% (active). The growth in assay [7] is -56.9% (active); in assay [8], -98.7% (active); in assay [9], -2.97% (active); in [10] it was -35.6% (active); in assay [11], -24.6% (active); in assay [12], -30.6% (active). Further, the growth is -12% (active) in assay [13]; 15.8% in [14]; -73% (active) in assay [15]; -74.6% (active) in [16]; 2.01% (active) in [18]; 7.22% (active) in assay [17].
In the case of `CC(C)(C)c1ccc(/C=C/C(=O)Nc2ccc(O)cc2)cc1`, the growth in assay [1] was 94.6%; in [2], 89.2%; in [3], 61.8%; in assay [4], 31.6%; in assay [5] it was 103%; in [6], 60.6%. Also, the growth in [7] was 61.7%; in assay [8], 103%; in assay [19], 29.4%; in [10], 59.8%; in [11] it was 45.7%; in assay [12], 89.8%. In addition, the growth in assay [13] is 73.8%; in assay [14] it was 96.8%; in assay [15] it was 62.2%; in [16], 60.4%; in assay [18] it was 80.4%; in assay [17], 59.9%.
In the case of `O=c1cc(-c2ccc(Cl)cc2)[nH]c2ccccc12`, the growth was 79.7% in assay [1]; 68.3% in assay [2]; 96.9% in assay [3]; 74.6% in assay [4]; 110% in [5]; 85.6% in assay [6]. Also, the growth was 73.7% in [7]; 75.1% in [8]; 110% in [19]; 71.5% in assay [10]; 102% in assay [11]; 92.1% in [13]. Also, the growth in assay [14] was 90.4%; in assay [15] it was 81.7%; in assay [16] it was 81.7%; in assay [18], 106%; in assay [17], 62.2%.
On to `CN(C)c1ccc(-c2ccc3[nH]c(=O)nc(-c4ccccc4)c3c2)cn1`, for which the growth is 22.8% in [1]; 58.5% in assay [2]; 50.7% in assay [3]; 53% in assay [4]; 82.8% in [5]; 47.9% in [6]. Besides, the growth in assay [7] is 49.6%; in assay [8] it was 52.3%; in [9], 16.2%; in assay [10], 56.5%; in assay [11] it was 63.8%; in assay [12] it was 65.9%. The growth was 70.4% in assay [13]; 63.5% in [14]; 49.7% in [15]; 5.38% (active) in assay [16]; 55.6% in assay [18]; 49.4% in [17].
`O=c1c2c3c(sc2n2c(-c4cc(-c5ccccc5)nn4-c4ccccc4)nnc2n1Cc1ccccc1)CCCC3`: the growth in assay [1] was 102%; in [2], 101%; in [3], 98%; in [4], 36.7%; in assay [5] it was 126%; in [6] it was 106%. The growth is 20.9% in assay [7]; 141% in [8]; 13.2% in assay [9]; 14.2% in [10]; 49.5% in [11]; 113% in assay [12]. The growth in assay [13] is 83.2%; in assay [14] it was 133%; in assay [16], 101%; in assay [18] it was 356%; in assay [17] it was 80.4%.
On to `COC(=O)c1c2c(c(C)[n+]([O-])c1C)C(=O)C(NCc1ccc(F)c(Cl)c1)=CC2=O`, for which the growth in [1] was 29.4%; in [2], 37.8%; in [3], -0.149% (active); in [4], 41.7%; in [5], 58.8%; in assay [6], 30.9%. The growth in assay [7] is 34%; in [8] it was 78%; in [19], -19.2% (active); in assay [10], 20.6%; in assay [11], -14.5% (active); in [12] it was 38.2%. Further, the growth in assay [13] was -96.4% (active); in [14], 87.2%; in assay [15], 3.18% (active); in [16], -21.3% (active); in assay [18] it was 68%; in assay [17], 0.134% (active).

The values are drawn from PubChem BioAssay (NCI).
